Sampled rows, rich in hits. Any-hit rate of the full collection: about 1.8%.
GLP-1R inv ag: acts as inverse agonist at human GLP-1 receptor; P43220; Potency, µM (highest dose often 38.3 µM), inactives show at the highest dose activity change, negative = inhibition, usual class: inhibitors; AID 624417; 410,000 compounds, 1.6% hits; HEK293 GLP-1R CRE-luciferase, luminescence, 24 h; GLP-1R form is constitutively active; further: potency means the concentration at half of the fitted maximal effect; on the % scale 0 is the no-effect control and ±100 the full control effect; nearly all actives have a fitted effect of over 55% in size
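Inverse agonists were sought by their lowering of basal cAMP reporter luciferase output in HEK293 cells stably carrying constitutively active human GLP-1R, after 24 h compound treatment.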
GLP1R cytotox: cytotoxicity counter-screen for GLP-1 receptor inverse agonists | 410,000 compounds, 0.13% hits | AID 624418 | HEK293 cAMP-luciferase reporter cells, luminescence, 24 h | Potency, µM (highest dose often 38.3 µM), without a hit: at the top dose activity change, negative = inhibition, actives largely listed as inhibitors;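 further: loss of luciferase light is scored as toxicity; potency means the concentration at half of the fitted maximal effect; on the % scale 0 is the no-effect control and ±100 the full control effect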
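Cells in DMEM/10% Nu serum/1% pen-strep, 1536-well format. Pre-incubated 12 h, dosed with 23 nL compound, incubated a further 24 h. Luciferase detection, 12 min at room temp, luminescence.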
TSHR antagonist: human thyrotropin receptor antagonism; 330,000 compounds, 0.2% hits; TSHR-expressing cells, TSH-stimulated cAMP HTRF, 2 h; active compounds read low; activity change, negative = inhibition, % at 11.5 µM; P16473;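 active means activity change below a set negative limit, meaning inhibition stronger than a set level, cut at about -70% in these data; inconclusive means activity change between two set negative limits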; further: on the % scale 0 is the no-effect control and ±100 the full control effect
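Cell-based HTRF cAMP assay; TSHR cells + compound, TSH EC80 (4nM final), 2 h, 37 deg C. Lysis with anti-cAMP cryptate and cAMP-d2, 30 min RT, read 665/620 nm.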
PTHR1 agonist: agonists of human PTHR1 parathyroid hormone receptor; 410,000 compounds, 0.075% hits; Potency, µM (top dose mostly 115 µM), for inactives: top-dose activation, usual class: activators; HEK293 GP2 PTHR1 cells, GloSensor cAMP luminescence, 1 h; further: potency means the concentration at half of the fitted maximal effect; nearly all actives have a fitted effect of over 55% in size
Target sequence (Q03431 whole entry, looked up): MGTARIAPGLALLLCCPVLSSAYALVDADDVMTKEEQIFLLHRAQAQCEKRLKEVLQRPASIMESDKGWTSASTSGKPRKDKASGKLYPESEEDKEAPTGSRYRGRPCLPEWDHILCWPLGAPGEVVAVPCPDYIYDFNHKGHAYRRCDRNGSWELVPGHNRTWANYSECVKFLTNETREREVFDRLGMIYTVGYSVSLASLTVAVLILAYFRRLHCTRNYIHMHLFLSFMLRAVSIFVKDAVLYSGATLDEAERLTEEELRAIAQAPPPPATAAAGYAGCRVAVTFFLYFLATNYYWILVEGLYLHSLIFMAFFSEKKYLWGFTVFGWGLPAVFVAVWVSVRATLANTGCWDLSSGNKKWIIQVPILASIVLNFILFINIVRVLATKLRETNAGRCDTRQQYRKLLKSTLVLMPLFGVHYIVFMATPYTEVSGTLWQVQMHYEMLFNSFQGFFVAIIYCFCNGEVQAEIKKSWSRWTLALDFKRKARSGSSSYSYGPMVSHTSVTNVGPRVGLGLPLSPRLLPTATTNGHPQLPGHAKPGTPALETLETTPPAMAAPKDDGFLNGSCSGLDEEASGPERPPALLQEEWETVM
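HEK-293-derived GP2 cells expressing PTHR1 and a GloSensor cAMP reporter, 3,000/well, plated overnight, given luciferin plus IBMX (each 0.5 mM as added) for 1 h at 37 °C, then compound for 1 h at 37 °C. Luminescence was read after 15 min at room temperature.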
GLP-1R agonist: agonists of human GLP-1 receptor; 380,000 compounds, 0.007% hits; Potency, µM (doses to about 45.6 µM), inactives show top-dose activation, most hits filed as activators; HEK293 GLP-1R CRE-luciferase, luminescence, 4-6 h; cells express a hypersensitive GLP-1R form; P43220; further: potency means the concentration at half of the fitted maximal effect; % of control where 0% means no effect
* marks the source's active call; other numbers are inactive results; i = inactive; ? = inconclusive; · = no result shown; [ ] = dose if it differs, or a comment. Unless noted, the call rests on the fitted dose curve; in most records, active means well fitted curve in the direction sought with a large enough effect; inconclusive means small, poorly fitted or top-dose-only effect, or another doubt; inactive means no such curve, though single readings can be large; an effect the other way counts as inactive or inconclusive.

SMILES	GLP-1R inv ag	GLP1R cytotox	TSHR antagonist	PTHR1 agonist	GLP-1R agonist
O=C(NC(c1ccccc1)c1ccc2ccccc2n1)C1CCN(CCOc2ccc(Cl)cc2)CC1 (centres undefined)	11.2µM*	-5.2%	·	-93.4%	-20.1%
O=C1c2[nH]nc(-c3ccccc3O)c2C(c2ccc(Cl)cc2)N1CCc1ccccc1 (centres undefined)	?	?	·	-80.0%	·
CCn1c(CSCc2ccc(F)cc2)nnc1SCC(=O)N1CCN(c2ccccc2)CC1	?	-23.1%	-16.6	-49.0%[57.5 µM]	-7.0%
COc1cccc(NC(=O)Cc2csc(NC(=O)Nc3ccccc3OC)n2)c1	10µM*	?	-4.9	-4.7%	-0.9%
N=c1n(CCO)c2ccccc2n1Cc1ccccc1F	-6.8%	-16.5%	·	-20.0%	·
O=S(=O)(c1ccccc1Cl)N1CCC(Cc2ccccc2)CC1	7.94µM*	39.9%	-5.6	-18.7%	5.8%
CN(C)C(=O)CSc1cccc2cccnc12	2.82µM*	2.51µM*	4.2	i	-31.6%
CCN(CC)C(=O)c1sc2c(c1C)c(=O)n(-c1ccc(C)c(C)c1)c(=O)n2CC(=O)Nc1ccc(OC)cc1OC	-0.8%	-2.2%	·	?	·
Cc1ccc(C2c3[nH]c4ccccc4c3CCN2C(=O)Nc2ccc(C)c(C)c2)cc1 (centres undefined)	7.94µM*	-7.8%	·	-15.0%	·
O=C(NCCCN1CCOCC1)c1ccc2c(c1)N(Cc1ccc(F)cc1)CCS2	2.24µM*	-3.3%	5.6	i	-0.2%
COCCN1CCC(CNCc2cn(-c3cc(C)ccc3C)nc2-c2ccccc2)C1 (centres undefined)	2.82µM*	?	-21.0	-19.2%	-0.7%
CC(C)NC(=O)NC(=O)COC(=O)c1c2c(nc3ccccc13)CCC2	10µM*	?	-0.1	-43.2%	5.6%
NC(=O)OC[C@@H]1[C@H](NC(=O)/C(=N/OCC(=O)O)c2csc(N)n2)C(=O)N1S(=O)(=O)O	·	·	·	·	-1.5%
CCCn1c(N2CCN(Cc3ccc(Cl)cc3)CC2)nc2ccccc21	11.2µM*	?	-6.6	-36.2%	-6.2%
COc1ccc(N2C(=O)CS/C2=N\C(=S)Nc2ccccc2)cc1	12.6µM*	?	-7.6	i	8.9%
NC(=O)N=Nc1c(O)[nH]c2ccc([N+](=O)[O-])cc12	10.9%	-17.1%	2.6	i	2.5%
CC(/C=N/NC(=O)c1nnn(-c2nonc2N)c1CN(C)C)=C\c1ccco1	9.3%	-1.3%	8.8	0.0%	-1.0%
CC(C)(C)C(=O)NC(Nc1cccc2cccnc12)C(Cl)(Cl)Cl (centres undefined)	5.01µM*	48.4%	-11.7	i	-9.3%
Fc1cccc(Cl)c1C1Nc2cccc3cccc(c23)N1	46.6%	2.4%	-16.6	-4.7%	-0.8%
COc1ccc(C(=O)NNc2ccccc2)cc1	?	17.1%	17.6	i	-18.4%
COc1ccccc1-c1nn(CCC(=O)Nc2ccc(C)cc2)c2nc(C)cc(C)c12	?	-18.9%	·	-15.5%	2.8%
O=C(CO/N=C/c1ccccc1)N1c2ccccc2Oc2ccccc21	8.91µM*	-11.0%	-24.2	-61.4%	-1.2%
COc1cc(CN2CCC(C(=O)NC(c3ccc(F)cc3)c3ccc4ccccc4n3)CC2)cc(OC)c1 (centres undefined)	2.82µM*	-10.6%	·	i	-0.5%
c1ccc(COc2cccc(-c3cc4nc(NCc5cccs5)ccn4n3)c2)cc1	4.47µM*	-13.9%	·	-71.0%	16.1%
Cc1nnc(N2CCN(C(=O)NC(C)C)CC2)c2nn(-c3ccccc3)c(C)c12	9.0%	5.0%	·	-21.0%	·
SMILES	GLP-1R inv ag	GLP1R cytotox	TSHR antagonist	PTHR1 agonist	GLP-1R agonist
Cc1ccc(NC(=O)c2c(C)oc3ccc(O)c(CN(C)Cc4ccccc4)c23)c(C)c1	?	-9.4%	·	i	·
O=C1c2ccccc2C(=O)N1CC(=O)N1c2ccccc2CCc2ccccc21	0.5%	-20.8%	2.6	i	-3.5%
Cc1ccc(NC(=O)Cn2nnc(C(=O)NCc3ccc4c(c3)OCO4)c2N)cc1Cl	-13.0%	-16.6%	·	-33.4%	·
COc1ccccc1NC(=O)c1cc2n(n1)C(C(F)(F)F)CC(c1ccc3c(c1)OCO3)N2 (centres undefined)	2µM*	-8.7%	-18.4	-2.5%[57.5 µM]	-21.4%
Cc1cccc(COCC(Cc2ccccc2)N2CCN(C(=O)c3ccc(C(F)(F)F)cc3)CCC2=O)c1 (centres undefined)	11.2µM*	-11.4%	-0.9	-14.8%	-0.2%
CC(C)(C)OC(=O)N1CCC(c2c(C(=O)NCC3CCN(C4CCCC4)C3)cnn2-c2ccccc2)CC1 (centres undefined)	?	0.0%	-3.2	i	10.9%
Cc1cc(C)n2nc(N)c(N=Nc3ccc4c(c3)OCO4)c2n1	24.5%	1.4%	-7.4	i	2.9%
Cc1ccc(-c2c(C(=O)NCCc3ccc(Cl)cc3)oc(=O)c3ccccc23)cc1	4.47µM*	4.9%	·	16.9%	-11.3%
Cc1cccc(NC(=O)/C(C#N)=C/c2ccco2)c1	4.6%	3.0%	·	-18.9%	·
CC1(C)CC(=O)c2cc(C(=O)NNc3ccccc3)c(=O)n(-c3ccccc3)c2C1	1µM*	-7.8%	-4.0	i	1.5%
O=C1/C(=C\c2ccc(O)cc2)SC(=S)N1Cc1ccccc1	11.2µM*	7.5%	-14.1	-18.0%	-2.5%
OCCCn1c(C2CCCN2c2nc(-c3ccc(F)cc3)cs2)nc2cc(Cl)c(Cl)cc21 (centres undefined)	?	-3.3%	·	-4.6%	11.4%
O=C(Oc1cccc(C(=S)N2CCOCC2)c1)c1ccc([N+](=O)[O-])cc1	-10.2%	17.3%	1.9	-36.0%	-1.0%
CC1=C(CO)C(=O)OC([C@@H](C)C2CC[C@H]3C4C[C@H]5O[C@]56[C@@H](O)C=CC(=O)[C@]6(C)C4CC[C@]23C)C1 (some centres undefined)	10.2%	12.6µM*	-39.3	-52.0%	-19.1%
COc1ccc(CCNC(=O)c2cc(Nc3cc(C)cc(C)c3)nc3ccccc23)cc1OC	4.47µM*	2.9%	·	-43.3%	-8.6%
CC(C)(C)N1C(=O)[C@H]2[C@@H](c3ccc(Br)cc3)N3C(=O)N(c4ccc(Br)cc4)C(=O)[C@@]3(Cc3ccccc3)[C@H]2C1=O	11.2µM*	-4.5%	-4.3	-22.4%	-5.9%
CCOc1ccc(C(C)=O)cc1COC(=O)CNC(=O)C12CC3CC(CC(C3)C1)C2	3.55µM*	-4.6%	-11.3	-21.5%	20.0%
CC(=O)SC[C@@H](C)C(=O)N1CCC[C@H]1C(=O)N[C@@H](Cc1ccccc1)C(=O)O	·	·	·	·	3.7%
S=C(NNc1ccc2ccccc2c1)NC1CCCCC1	10µM*	?	-0.3	-4.6%	0.3%
COc1ccc(CCc2ccc3ccccc3n2)cc1	10µM*	-7.3%	·	-28.8%	22.9%
CC(C)Oc1ccc(CNC(=O)C2CCN(Cc3cc4ccccc4n3Cc3ccccc3)CC2)cc1	?	8.5%	·	-15.0%	·
O=C(Nc1cccc(S(=O)(=O)N2CCCCC2)c1)Nc1ccc(Cl)cc1Cl	3.55µM*	?	-30.6	-25.2%	19.8%
